Measured values reported in the supplement of paper PMC10849652.
About 8,800 targets were measured; listed, in parts, are those with a hit and a random draw of the rest. About 0.5% of all pairs of compound and target were hits.

compound: CC1=C2C(=CC=C1)N=C(N(C2=O)C3=CC=CC=C3C)CN4C=NC5=C(N=CN=C54)N; test: log2 fold change, soluble protein after heating vs DMSO (PISA); higher = thermal stabilisation; K562 lysate, 10 uM; active = over 0.2 and 3.5 SD of the protein, either way, in both replicates (recomputed)
Procedure, shortened: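 To prepare the extract, K562 pellets were dounce-homogenised in PBS pH 7.4 with 1 mM MgCl2, giving crude material at 1 mg/mL protein. This was treated with 10 μM compound for 30 min, then heated in aliquots for 3 min over 48°C-58°C before pooling and addition of NP-40 to 0.5% at 4°C. Centrifugation at 21,000xg for 90 min left soluble protein in the supernatant, which TMTpro 16plex LC-MS/MS quantified with equalised channel sums. Results are log-two fold changes in thermal stability compared with solvent controls, from duplicates.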

UniProt O43663, sequence (O43663 whole entry, looked up): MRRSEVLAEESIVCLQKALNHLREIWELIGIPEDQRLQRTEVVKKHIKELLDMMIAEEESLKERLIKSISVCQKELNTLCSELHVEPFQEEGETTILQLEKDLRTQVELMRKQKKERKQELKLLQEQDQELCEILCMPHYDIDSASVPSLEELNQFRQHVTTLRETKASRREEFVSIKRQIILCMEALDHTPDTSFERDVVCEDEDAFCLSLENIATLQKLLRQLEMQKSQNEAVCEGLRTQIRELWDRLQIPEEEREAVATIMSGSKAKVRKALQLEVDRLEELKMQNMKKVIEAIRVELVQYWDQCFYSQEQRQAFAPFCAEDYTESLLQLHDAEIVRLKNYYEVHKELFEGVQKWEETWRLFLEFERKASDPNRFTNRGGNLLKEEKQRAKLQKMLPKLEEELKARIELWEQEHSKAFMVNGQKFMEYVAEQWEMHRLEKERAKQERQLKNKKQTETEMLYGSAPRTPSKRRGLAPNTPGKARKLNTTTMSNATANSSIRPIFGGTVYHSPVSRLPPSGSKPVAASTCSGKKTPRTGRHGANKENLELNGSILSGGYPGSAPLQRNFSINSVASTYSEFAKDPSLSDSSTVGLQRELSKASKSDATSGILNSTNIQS
UniProt Q96I23, sequence (Q96I23 whole entry, looked up): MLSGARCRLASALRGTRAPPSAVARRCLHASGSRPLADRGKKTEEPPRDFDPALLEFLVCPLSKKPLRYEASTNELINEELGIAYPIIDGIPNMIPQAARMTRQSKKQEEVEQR
UniProt Q01813, sequence (Q01813 whole entry, looked up): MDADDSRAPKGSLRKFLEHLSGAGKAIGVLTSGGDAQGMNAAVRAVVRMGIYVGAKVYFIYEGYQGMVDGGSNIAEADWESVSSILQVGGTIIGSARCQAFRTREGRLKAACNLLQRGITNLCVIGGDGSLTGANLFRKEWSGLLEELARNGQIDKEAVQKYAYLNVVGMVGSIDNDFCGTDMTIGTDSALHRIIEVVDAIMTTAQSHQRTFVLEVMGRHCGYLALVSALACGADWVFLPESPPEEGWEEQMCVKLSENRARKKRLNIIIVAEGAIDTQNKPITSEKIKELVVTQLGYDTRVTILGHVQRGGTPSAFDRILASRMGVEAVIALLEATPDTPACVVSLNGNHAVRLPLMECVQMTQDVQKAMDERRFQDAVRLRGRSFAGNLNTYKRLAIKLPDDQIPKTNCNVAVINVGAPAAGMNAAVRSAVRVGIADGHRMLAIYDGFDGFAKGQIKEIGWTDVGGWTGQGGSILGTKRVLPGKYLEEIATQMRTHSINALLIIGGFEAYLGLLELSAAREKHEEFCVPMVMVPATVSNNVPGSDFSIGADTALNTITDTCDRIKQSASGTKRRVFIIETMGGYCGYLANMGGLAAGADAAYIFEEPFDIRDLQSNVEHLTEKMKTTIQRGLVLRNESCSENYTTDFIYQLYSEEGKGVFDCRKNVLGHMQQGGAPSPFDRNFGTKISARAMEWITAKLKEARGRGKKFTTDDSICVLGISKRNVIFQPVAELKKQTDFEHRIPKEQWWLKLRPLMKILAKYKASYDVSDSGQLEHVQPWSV
UniProt O00329, sequence (O00329 whole entry, looked up): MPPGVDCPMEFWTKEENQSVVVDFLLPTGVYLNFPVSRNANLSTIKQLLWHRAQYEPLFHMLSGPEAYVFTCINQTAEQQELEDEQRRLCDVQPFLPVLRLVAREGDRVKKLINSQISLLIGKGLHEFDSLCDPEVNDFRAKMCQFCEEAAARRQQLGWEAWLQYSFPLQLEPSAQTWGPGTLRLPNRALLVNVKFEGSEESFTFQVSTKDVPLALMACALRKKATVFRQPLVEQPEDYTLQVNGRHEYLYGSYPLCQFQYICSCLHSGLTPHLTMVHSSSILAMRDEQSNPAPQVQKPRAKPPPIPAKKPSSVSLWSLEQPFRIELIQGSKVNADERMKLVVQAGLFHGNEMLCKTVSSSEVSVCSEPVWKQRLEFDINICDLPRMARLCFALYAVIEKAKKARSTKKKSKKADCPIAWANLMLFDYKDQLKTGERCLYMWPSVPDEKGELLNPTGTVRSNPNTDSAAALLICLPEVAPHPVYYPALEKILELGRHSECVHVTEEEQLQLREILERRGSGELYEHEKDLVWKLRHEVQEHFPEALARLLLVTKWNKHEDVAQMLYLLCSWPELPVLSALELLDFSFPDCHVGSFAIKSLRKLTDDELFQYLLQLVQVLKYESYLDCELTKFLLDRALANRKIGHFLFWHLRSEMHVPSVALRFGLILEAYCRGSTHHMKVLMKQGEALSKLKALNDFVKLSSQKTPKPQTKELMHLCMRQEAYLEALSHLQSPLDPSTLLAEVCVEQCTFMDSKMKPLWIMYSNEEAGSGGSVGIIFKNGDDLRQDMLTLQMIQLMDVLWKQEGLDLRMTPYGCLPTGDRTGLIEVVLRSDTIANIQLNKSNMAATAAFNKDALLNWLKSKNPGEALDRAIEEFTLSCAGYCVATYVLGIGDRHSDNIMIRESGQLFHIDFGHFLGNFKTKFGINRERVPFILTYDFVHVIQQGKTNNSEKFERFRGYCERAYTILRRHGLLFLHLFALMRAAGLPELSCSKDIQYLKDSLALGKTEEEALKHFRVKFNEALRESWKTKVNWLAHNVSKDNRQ
UniProt O14744, sequence (O14744 whole entry, looked up): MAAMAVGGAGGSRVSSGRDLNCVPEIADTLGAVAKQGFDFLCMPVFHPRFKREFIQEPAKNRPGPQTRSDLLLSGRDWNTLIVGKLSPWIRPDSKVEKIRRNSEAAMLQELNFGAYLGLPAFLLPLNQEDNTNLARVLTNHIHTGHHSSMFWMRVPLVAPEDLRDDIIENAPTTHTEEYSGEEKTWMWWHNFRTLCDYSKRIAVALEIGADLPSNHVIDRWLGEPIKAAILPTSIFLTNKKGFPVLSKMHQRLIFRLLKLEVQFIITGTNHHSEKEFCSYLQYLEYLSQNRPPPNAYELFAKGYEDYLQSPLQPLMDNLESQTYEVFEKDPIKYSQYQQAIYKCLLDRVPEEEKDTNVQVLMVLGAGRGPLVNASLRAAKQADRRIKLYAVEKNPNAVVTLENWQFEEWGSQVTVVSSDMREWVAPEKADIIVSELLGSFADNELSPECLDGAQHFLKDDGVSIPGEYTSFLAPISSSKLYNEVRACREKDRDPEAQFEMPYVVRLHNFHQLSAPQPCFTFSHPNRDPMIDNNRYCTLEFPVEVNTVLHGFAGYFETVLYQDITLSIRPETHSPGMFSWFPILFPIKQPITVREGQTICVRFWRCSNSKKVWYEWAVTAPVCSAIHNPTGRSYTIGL
UniProt Q15054, sequence (Q15054 whole entry, looked up): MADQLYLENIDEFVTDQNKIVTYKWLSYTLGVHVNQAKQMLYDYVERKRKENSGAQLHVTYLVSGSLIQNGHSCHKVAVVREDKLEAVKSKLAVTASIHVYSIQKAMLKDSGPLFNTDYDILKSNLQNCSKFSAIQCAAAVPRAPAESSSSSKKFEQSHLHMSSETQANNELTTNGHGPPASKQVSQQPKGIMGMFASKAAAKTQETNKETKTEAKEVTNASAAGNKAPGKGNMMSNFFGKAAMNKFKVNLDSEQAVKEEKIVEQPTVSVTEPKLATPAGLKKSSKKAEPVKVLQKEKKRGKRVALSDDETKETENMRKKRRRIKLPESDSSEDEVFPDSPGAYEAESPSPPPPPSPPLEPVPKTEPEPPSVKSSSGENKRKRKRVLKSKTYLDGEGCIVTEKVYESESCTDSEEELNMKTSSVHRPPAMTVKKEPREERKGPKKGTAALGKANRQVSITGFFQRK
UniProt Q969Q6, sequence (Q969Q6 whole entry, looked up): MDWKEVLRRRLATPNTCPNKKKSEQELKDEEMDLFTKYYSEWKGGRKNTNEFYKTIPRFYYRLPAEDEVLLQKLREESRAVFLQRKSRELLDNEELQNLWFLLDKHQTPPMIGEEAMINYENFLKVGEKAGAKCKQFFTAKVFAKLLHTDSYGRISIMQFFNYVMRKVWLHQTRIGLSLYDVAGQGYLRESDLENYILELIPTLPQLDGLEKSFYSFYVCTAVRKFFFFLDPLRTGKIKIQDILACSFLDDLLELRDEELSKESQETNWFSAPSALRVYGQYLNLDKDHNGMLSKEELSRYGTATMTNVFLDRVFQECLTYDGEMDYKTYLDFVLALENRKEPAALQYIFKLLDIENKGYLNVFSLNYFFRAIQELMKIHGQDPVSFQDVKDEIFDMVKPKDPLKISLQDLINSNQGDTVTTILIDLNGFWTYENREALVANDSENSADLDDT
UniProt Q9Y570, sequence (Q9Y570 whole entry, looked up): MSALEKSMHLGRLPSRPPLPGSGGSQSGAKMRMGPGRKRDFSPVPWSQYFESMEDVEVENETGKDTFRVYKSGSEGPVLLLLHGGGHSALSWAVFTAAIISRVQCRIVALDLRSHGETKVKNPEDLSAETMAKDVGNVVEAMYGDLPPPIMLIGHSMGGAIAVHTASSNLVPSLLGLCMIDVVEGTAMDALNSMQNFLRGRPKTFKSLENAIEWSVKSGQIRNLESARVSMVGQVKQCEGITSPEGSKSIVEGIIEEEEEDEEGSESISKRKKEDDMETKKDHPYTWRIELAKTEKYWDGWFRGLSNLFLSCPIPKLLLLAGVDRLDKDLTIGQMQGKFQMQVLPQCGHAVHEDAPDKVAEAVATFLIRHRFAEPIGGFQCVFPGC
UniProt P13861, sequence (P13861 whole entry, looked up): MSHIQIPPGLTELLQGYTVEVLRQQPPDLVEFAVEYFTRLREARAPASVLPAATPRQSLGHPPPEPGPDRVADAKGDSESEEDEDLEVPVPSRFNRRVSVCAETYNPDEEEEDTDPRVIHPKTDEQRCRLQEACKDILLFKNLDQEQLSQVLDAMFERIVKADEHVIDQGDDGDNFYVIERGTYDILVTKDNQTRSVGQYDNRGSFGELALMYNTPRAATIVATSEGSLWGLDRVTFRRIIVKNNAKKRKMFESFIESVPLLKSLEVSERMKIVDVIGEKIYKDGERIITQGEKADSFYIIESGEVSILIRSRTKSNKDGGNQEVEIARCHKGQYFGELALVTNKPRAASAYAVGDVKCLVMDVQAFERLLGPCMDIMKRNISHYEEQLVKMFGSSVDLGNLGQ

| Target | log2 fold change |
| --- | --- |
| PIP4K2B (UniProt P78356) | -0.014 (inactive) |
| PRKAR2A (UniProt P13861) | 0.038 (inactive) |
| PCIF1 (UniProt Q9H4Z3) | 0.026 (inactive) |
| PRMT5 (UniProt O14744) | 0.006 (inactive) |
| PIK3R1 (UniProt P27986) | 0.313 (inactive) |
| PFKFB4 (UniProt Q16877) | 0.059 (inactive) |
| POLD3 (UniProt Q15054) | 0.019 (inactive) |
| PI4KB (UniProt Q9UBF8) | -0.019 (inactive) |
| PHKA1 (UniProt P46020) | 0 (inactive) |
| PDCD10 (UniProt Q9BUL8) | -0.013 (inactive) |
| PPFIA2 (UniProt O75334) | 0.003 (inactive) |
| PLK1 (UniProt P53350) | 0.052 (inactive) |
| PFKP (UniProt Q01813) | 0.043 (inactive) |
| PDS5A (UniProt Q29RF7) | 0.017 (inactive) |
| PLXNB2 (UniProt O15031) | 0.014 (inactive) |
| PPIC (UniProt P45877) | 0.12 (inactive) |
| PYURF (UniProt Q96I23) | 0.126 (inactive) |
| PIK3CD (UniProt O00329) | 0.443 (active) |
| PI4K2A (UniProt Q9BTU6) | -0.007 (inactive) |
| QKI (UniProt Q96PU8) | -0.023 (inactive) |

| Target | log2 fold change |
| --- | --- |
| PFDN2 (UniProt Q9UHV9) | -0.016 (inactive) |
| PRKAB2 (UniProt O43741) | 0.009 (inactive) |
| PKP3 isoform 2 (UniProt Q9Y446) | 0.002 (inactive) |
| PES1 (UniProt O00541) | 0.019 (inactive) |
| PRIM2 (UniProt P49643) | 0.016 (inactive) |
| PRKCB isoform 2 (UniProt P05771) | 0.086 (inactive) |
| PPP2R5C isoform 2 (UniProt Q13362) | 0.004 (inactive) |
| PPP4R2 (UniProt Q9NY27) | -0.001 (inactive) |
| POGK (UniProt Q9P215) | -0.008 (inactive) |
| PIK3C3 (UniProt Q8NEB9) | -0.036 (inactive) |
| PI4K2B (UniProt Q8TCG2) | 0.074 (inactive) |
| PPP2R3C (UniProt Q969Q6) | 0.042 (inactive) |
| PDE4DIP isoform 4 (UniProt Q5VU43) | 0.018 (inactive) |
| PIR (UniProt O00625) | 0.026 (inactive) |
| PRKD2 isoform 3 (UniProt Q9BZL6) | 0.121 (inactive) |
| PPME1 isoform 4 (UniProt Q9Y570) | -0.019 (inactive) |
| PHKB isoform 3 (UniProt Q93100) | 0.042 (inactive) |
| PUS3 (UniProt Q9BZE2) | -0.073 (inactive) |
| PRC1 (UniProt O43663) | 0.026 (inactive) |
